The source made the active and inactive calls.
How the values were obtained:
[1] = anti-His antibody binders, primary screen, artefact control for SMM control protein annotation, biochemical, small-molecule microarray, 635 nm fluorescence (AID 1128); conditions: anti-His Alexa647 antibody binding, higher = more signal;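 also: score merges feature fluorescence with signal-to-noise for each printed compound spot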
[2] = system: Human papillomavirus type 1a E7 protein (residues 1-88); experiment: HPV1a E7 small-molecule binders, primary screen, biochemical, small-molecule microarray, residues 1-88, 635 nm (AID 1129); conditions: small-molecule microarray binding, fluorescence 635 nm; higher = more signal
[3] = biological target: Focal adhesion kinase 1 (Homo sapiens) (UniProt Q05397); experiment: small-molecule microarray binders of FAK, primary screen, biochemical, 635/667 nm fluorescence, BSA, DTT (AID 1130); conditions: PTK2 binding, 635 nm fluorescence, higher = more signal;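 also: composite of spot emission at 667 nm and signal to noise over triplicate slides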
Sequence of Focal adhesion kinase 1 (Homo sapiens) (Q05397 whole entry, looked up): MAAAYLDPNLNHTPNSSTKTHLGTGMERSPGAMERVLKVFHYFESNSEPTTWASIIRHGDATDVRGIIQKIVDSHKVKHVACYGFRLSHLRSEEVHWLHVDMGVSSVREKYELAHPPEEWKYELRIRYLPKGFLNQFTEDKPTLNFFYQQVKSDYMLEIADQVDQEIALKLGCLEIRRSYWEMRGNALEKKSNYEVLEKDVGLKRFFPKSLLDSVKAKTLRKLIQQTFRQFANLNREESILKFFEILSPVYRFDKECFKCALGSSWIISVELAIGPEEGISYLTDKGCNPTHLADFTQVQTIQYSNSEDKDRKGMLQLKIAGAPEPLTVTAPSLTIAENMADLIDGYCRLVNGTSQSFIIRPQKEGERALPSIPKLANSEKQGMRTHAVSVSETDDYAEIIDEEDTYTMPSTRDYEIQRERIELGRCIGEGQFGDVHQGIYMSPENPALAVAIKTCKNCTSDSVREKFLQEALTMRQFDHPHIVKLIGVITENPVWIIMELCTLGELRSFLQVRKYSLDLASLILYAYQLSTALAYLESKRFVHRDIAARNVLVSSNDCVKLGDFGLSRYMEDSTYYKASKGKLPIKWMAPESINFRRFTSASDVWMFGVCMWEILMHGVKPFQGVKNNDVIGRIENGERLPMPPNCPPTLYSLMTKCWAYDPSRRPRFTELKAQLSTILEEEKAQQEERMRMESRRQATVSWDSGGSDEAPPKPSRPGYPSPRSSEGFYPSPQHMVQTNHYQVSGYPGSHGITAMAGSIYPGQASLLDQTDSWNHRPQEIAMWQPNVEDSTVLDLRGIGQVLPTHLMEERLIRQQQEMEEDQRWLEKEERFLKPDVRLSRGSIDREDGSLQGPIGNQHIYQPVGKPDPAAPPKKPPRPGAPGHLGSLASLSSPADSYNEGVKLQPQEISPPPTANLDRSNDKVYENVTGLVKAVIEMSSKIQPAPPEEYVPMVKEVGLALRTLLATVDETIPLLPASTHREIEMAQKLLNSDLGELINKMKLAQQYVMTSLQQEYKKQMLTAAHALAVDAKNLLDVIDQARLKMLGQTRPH

[4] = system: Fibrinogen (Alexa647-labelled); experiment: fibrinogen binders on compound microarrays, profiling panel, artefact control for SMM control-protein annotation, biochemical, small-molecule microarray, 635/667 nm fluorescence (AID 1131); conditions: fibrinogen-A647 binding fluorescence, higher = more signal;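 also: z-score merges 667 nm fluorescence with per-spot signal-to-noise over triplicate slides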
[5] = biological target: Follistatin (Homo sapiens) (UniProt P19883); experiment: follistatin binders on small-molecule microarrays, primary screen, biochemical, small-molecule microarray, 635/667 nm fluorescence (AID 1132); conditions: FST binding, 635 nm fluorescence, higher = more signal
Sequence of Follistatin (Homo sapiens) (P19883 whole entry, looked up): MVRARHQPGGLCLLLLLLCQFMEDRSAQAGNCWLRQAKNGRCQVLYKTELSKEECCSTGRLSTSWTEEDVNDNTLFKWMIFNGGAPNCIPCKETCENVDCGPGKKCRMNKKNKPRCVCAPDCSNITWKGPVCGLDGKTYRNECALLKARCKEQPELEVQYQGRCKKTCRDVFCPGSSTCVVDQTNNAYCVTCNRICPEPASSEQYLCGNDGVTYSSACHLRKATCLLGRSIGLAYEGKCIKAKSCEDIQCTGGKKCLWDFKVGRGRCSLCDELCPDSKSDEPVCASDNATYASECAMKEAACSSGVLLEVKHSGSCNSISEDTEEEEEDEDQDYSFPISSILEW

[6] = biological target: Fibroblast growth factor 2 (Homo sapiens) (UniProt P09038); experiment: FGF2 binders on small-molecule microarrays, primary screen, biochemical, small-molecule microarray, 635/667 nm fluorescence (AID 1133); conditions: small-molecule microarray binding, FGF2, fluorescence 635/667; higher = more signal
Sequence of Fibroblast growth factor 2 (Homo sapiens) (P09038 whole entry, looked up): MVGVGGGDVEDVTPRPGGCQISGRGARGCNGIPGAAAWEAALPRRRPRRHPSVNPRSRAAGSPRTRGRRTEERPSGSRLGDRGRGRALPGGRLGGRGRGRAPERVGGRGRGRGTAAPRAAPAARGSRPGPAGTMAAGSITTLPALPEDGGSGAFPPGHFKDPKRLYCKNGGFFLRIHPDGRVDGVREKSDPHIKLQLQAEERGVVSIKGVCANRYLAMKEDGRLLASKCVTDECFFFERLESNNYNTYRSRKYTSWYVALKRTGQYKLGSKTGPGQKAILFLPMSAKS

[7] = mitochondrial membrane potential change in A549 cells, profiling panel, cell-based, JC-1 fluorescence, basal, 24 h, 100 nL (AID 1138); conditions: higher = more signal;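 also: A549 lung adenocarcinoma cells under basal conditions with no added stimulus; test concentration not given here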
Lefty1 = Lefty1 binders on small-molecule microarrays, primary screen, biochemical, small-molecule microarray, 635/667 nm fluorescence (AID 1139); conditions: small-molecule microarray binding, fluorescence 635/667; higher = more signal
[8] = system: wheat germ agglutinin (Triticum aestivum), Alexa647-labelled; experiment: wheat germ agglutinin binders on compound microarrays, profiling panel, artefact control for SMM control-protein annotation, biochemical, small-molecule microarray, 635/667 nm fluorescence (AID 1140); conditions: WGA-A647 binding, 635 nm fluorescence, higher = more signal;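 also: score merges 667 nm feature emission with signal to noise over triplicate slides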
[9] = biological target: Luciferin 4-monooxygenase (Photinus pyralis) (UniProt P08659); experiment: firefly luciferase enzyme inhibitors, primary screen, biochemical, luminescence, purified enzyme, 2006 set (AID 1141); conditions: SteadyGlo luminescence, 30 min, higher = more signal, called active from +8 up or from −8 down;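 also: cell-free assay with purified firefly luciferase at 100 ng per well in PBS; test concentration not given here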
Sequence of Luciferin 4-monooxygenase (Photinus pyralis) (P08659 whole entry, looked up): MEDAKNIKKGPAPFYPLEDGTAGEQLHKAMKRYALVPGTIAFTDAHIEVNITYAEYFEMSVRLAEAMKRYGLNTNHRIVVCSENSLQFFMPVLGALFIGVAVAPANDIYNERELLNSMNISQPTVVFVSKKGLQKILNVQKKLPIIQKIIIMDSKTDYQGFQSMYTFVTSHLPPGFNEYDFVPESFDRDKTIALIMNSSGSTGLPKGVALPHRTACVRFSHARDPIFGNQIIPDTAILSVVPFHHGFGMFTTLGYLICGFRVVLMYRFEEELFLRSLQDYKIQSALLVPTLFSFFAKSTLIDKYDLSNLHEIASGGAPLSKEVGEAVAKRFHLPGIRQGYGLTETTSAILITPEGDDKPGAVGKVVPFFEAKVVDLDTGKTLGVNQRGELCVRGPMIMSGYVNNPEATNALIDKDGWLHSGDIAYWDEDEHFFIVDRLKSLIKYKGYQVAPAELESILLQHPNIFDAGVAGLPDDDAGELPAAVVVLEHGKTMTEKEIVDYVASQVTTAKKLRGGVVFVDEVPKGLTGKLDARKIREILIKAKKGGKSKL

SMILES	composite z-score [1]	composite z-score [2]	composite z-score [3]	composite z-score [4]	composite z-score [5]	composite z-score [6]	z-score [7]	composite z-score (Lefty1)	composite z-score [8]	z-score [9]
COC(=O)[C@]1(Cc2ccccc2)N=C(c2ccc(OCCCO)cc2)O[C@@H]1c1ccccc1N=[N+]=[N-]	1.15	1.2	0.442	0.863	1.36	1.29	-1.24	0.83	0.464	-4.8 (inactive)
COCC(=C=CC[C@H](O)c1ccccc1OCCO)CCO	-0.69	0.268	0.432	0.869	0.992	1.11	0.417	1.15	1.14	0.109 (inactive)
CC(=O)Nc1cc(Br)ccc1C(=O)NCc1ccccc1	0.69	0.6	0.265	0.402	-0.0708	-0.327	2.26	-0.285	0.674	-0.65 (inactive)
[N-]=[N+]=NCc1ccccc1[C@@H]1OC(c2ccc(OCCCO)cc2)=N[C@]1(CCS(=O)(=O)c1ccccc1)C(N)=O	3.49	1.27	1.21	0.973	1.44	1.83	-0.528	0.616	1.09	-2.98 (inactive)
COc1ccc(C(=O)Nc2ccc(CN3C(=O)[C@]4(O[C@H](CC(=O)N5CCC[C@H]5CO)[C@@H]([Si](C)(C)c5ccc(OC)cc5)[C@@H]4C)c4ccccc43)cc2)cc1	1.91	1.15	0.297	0.81	1.06	1.44	0.195	0.942	0.601	-1.08 (inactive)
O=C1OCCC=C[C@H]2OC34C=CCN(Cn5nnc6ccccc65)C(=O)[C@H]3N(CCO)C(=O)[C@@H]4C12 (stereo not given in full)	-0.459	-0.566	-0.225	-0.934	-0.851	-1.3	-0.758	-1.31	0.522	0.612 (inactive)
COc1ccccc1CN1C(=O)c2ccccc2[C@@H](C(=O)NCc2ccccc2)[C@@H]1c1ccc(CO)cc1	1.99	0.464	0.377	0.688	0.211	0.546	1.03	0.423	0.397	-0.898 (inactive)
C=CCN1Cc2ccccc2[C@@H]2OC(c3ccc(OCCCO)cc3)=N[C@]2(CCS(=O)(=O)c2ccccc2)C1=O	1.56	1.2	0.772	0.811	1.4	1.78	1.37	0.602	0.393	-2.38 (inactive)
Cc1ccc(S[C@]2(C(=O)NCC(C)C)CC(=O)N(Cc3cc(C(F)(F)F)cc(C(F)(F)F)c3)[C@@H]2c2ccc(CO)cc2)cc1	0.63	-0.8	-0.261	-0.529	-0.0643	-0.205	-0.587	-0.866	-0.262	0.111 (inactive)
COCCOC(=O)N1C(=O)[C@@]2(c3ccccc31)[C@H](C(N)=O)[C@H]1C(=O)O[C@H](c3ccccc3)[C@H](c3ccccc3)N1[C@@H]2c1ccc(O)cc1	0.142	1.04	0.386	-0.649	0.412	-0.488	0.381	0.429	0.839	-1.65 (inactive)
COCCCNC(=O)[C@@H]1c2ccccc2C(=O)N(Cc2ccccc2)[C@H]1c1ccc(CO)cc1	1.67	1.01	-0.174	0.185	0.928	0.594	1.29	0.206	0.31	0.519 (inactive)

From PubChem BioAssay
